Source: PubChem (Broad Institute)
TRPM1 prom inh: inhibitors of MITF-dependent TRPM1 promoter reporter, primary screen, cell-based, SK-MEL-5, single point, luciferase; SK-MEL-5 TRPM1 promoter luciferase, 24 h; inhibition, % at 12.5 µM; 0.83% of 330,000 active;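 active = mean inhibition across replicates of 60% or more, whatever share of single replicates reaches that level; inconclusive = some that reach 60%, reason not given; inactive = mean inhibition across replicates below 60%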
PAX8 inh HTS: inhibitors of PAX8-driven TPO luciferase reporter, primary screen, RMG-I cells, single concentration | 1.2% of 360,000 active | SteadyGlo, 24 h | AID 652154, 2013 | inhibition, % at 12.6 µM;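 active = mean replicate inhibition at least 60% with every replicate also reaching 60%; inconclusive = only one of the two criteria is met; inactive = mean below 60% and not all replicates reaching 60%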;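 note: luciferase light reporting Pax8 driven TPO promoter activity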
EBV LMP1 NFkB: EBV LMP1-driven NF-kappaB luciferase reporter inhibitors, primary screen, cell-based, luminescence, single point; 0.69% of 350,000 active; inhibition, % at 12.5 µM; LMP1-induced NF-kappaB luciferase reporter cells; in the data active = inhibition above about 41%; inconclusive = no clear call, values can overlap the other calls
Shn3 inh set2: reduction of Shn3 3'UTR firefly luciferase signal, primary screen, Schnurri-3 inhibitor project, cell-based, Clone20 osteoblasts, set 2 | 0.52% of 360,000 active | Clone20 osteoblast Shn3 3'UTR firefly luciferase, 24 h | inhibition, % at 12.5 µM;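 active = mean inhibition of at least 75% with every replicate also reaching 75%; inconclusive = mean inhibition at least 75% but some replicate below; inactive = mean inhibition below 75%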
LGR2 inh: inhibitors of bursicon-induced LGR2 CRE-luciferase signal, primary screen, cell-based, HEK293, CRE-luciferase reporter, bursicon stimulation. Drosophila bursicon receptor LGR2 (rickets). inhibition, % at 9.99 µM. bursicon-stimulated, 4 h. 0.35% of 380,000 active;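 active = drop in luminescence signal, shown as inhibition above about 50% in the replicate tests, limit read from the data, passing the limit was not always enough; inconclusive = probably only some replicates passing the limit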;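 note: agonist challenge used bursicon conditioned medium at about half maximal strength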
EWS-Fli inh: EWS/Fli-driven NR0B1 reporter inhibitors, primary screen, A673 cells, NR0B1 luciferase, luminescence, MLPCN library; viability-normalised; inhibition, % at 12.6 µM; 0.67% of 350,000 active; AID 651661, 2012;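 active = mean inhibition of at least 50% after viability correction, with every replicate also passing that limit; inconclusive = mean reaches 50% but only one of two replicates passes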;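 note: firefly luciferase signal divided by Alamar Blue viability fluorescence both relative to DMSO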
Each line names hits and unclear results; the compound was inactive in the other large screens; ! = not confirmed by another sample. Most compounds without a hit are left out; they make up all but 2.2% or so of the library.

CCC(=O)N[C@@H]1CC[C@@H](CC(=O)NCc2cc(F)cc(F)c2)O[C@H]1CO	none (no result: TRPM1 prom inh, EBV LMP1 NFkB, Shn3 inh set2)
O=C(NCCC1CCCCN1S(=O)(=O)c1ccc(Cl)cc1)C(=O)NCc1ccncc1 (stereo unspecified)	PAX8 inh HTS 96.6
CO[C@H]1CC[C@H]2CCOc3ccc(C#N)cc3C(=O)N(C)C[C@H](OC)[C@@H](C)C(=O)N(C)C[C@H]1O2	none (no result: TRPM1 prom inh, EBV LMP1 NFkB, Shn3 inh set2)
COC(=O)c1sc(N)c(C(=O)OC)c1Cn1ncc(Cl)c(Cl)c1=O	PAX8 inh HTS 63
C[C@@H]1CN([C@H](C)CO)C(=O)c2cc(NC(=O)Nc3ccc(C(F)(F)F)cc3)ccc2O[C@@H](C)CCCCO[C@H]1CN(C)Cc1ccc(Cl)c(Cl)c1	PAX8 inh HTS 91.2 (no result: TRPM1 prom inh, EBV LMP1 NFkB, Shn3 inh set2)
CCc1ccc2[nH]c3nc(N/N=C/c4ccc(O)cc4O)nnc3c2c1	PAX8 inh HTS 105.1
O=C(CC1CC1)Nc1ccc2c(c1)[C@H]1C[C@@H](CC(=O)N3CCCCC3)O[C@H](CO)[C@H]1O2	none (no result: TRPM1 prom inh, EBV LMP1 NFkB, Shn3 inh set2)
COC(=O)c1[nH]c2ccc(C)cc2c1NC(=O)C(C)N1CCN(C2CCCCC2)CC1 (stereo unspecified)	none (no result: PAX8 inh HTS, LGR2 inh, EWS-Fli inh)
N/C(=N\OC(=O)c1ccc([N+](=O)[O-])cc1Cl)c1ccccn1	PAX8 inh HTS 68, EBV LMP1 NFkB 56, LGR2 inh 95, EWS-Fli inh 72
C[C@@H]1CN([C@@H](C)CO)C(=O)Cc2cc(NC(=O)C3CCCCC3)ccc2O[C@H]1CN(C)C(=O)Nc1ccc(F)cc1	none (no result: TRPM1 prom inh, EBV LMP1 NFkB, Shn3 inh set2)
COc1ccc(C2=Nn3c(nnc3-c3ccccc3F)SC2)cc1OCC1CC1	EWS-Fli inh 56
CC(C)(C=O)C1=CC(=O)c2ccccc2C1=O	PAX8 inh HTS 65 (no result: EWS-Fli inh)
COc1ccc(CNC(=O)c2nc(S(=O)(=O)Cc3ccccc3)ncc2Cl)cc1	TRPM1 prom inh 67, Shn3 inh set2 92 (no result: EWS-Fli inh)
C[C@H]1CN([C@@H](C)CO)C(=O)c2cc(C#Cc3ccncc3)cnc2O[C@@H]1CN(C)Cc1ccncc1	none (no result: TRPM1 prom inh, PAX8 inh HTS, EBV LMP1 NFkB, Shn3 inh set2)
C[C@@H]1CN([C@@H](C)CO)C(=O)c2cc(NS(=O)(=O)c3cccs3)ccc2O[C@@H](C)CCCCO[C@H]1CN(C)C(=O)Nc1ccc(F)cc1	none (no result: TRPM1 prom inh, EBV LMP1 NFkB, Shn3 inh set2)
O=C(NCc1ccccc1)c1nc(S(=O)(=O)Cc2ccccc2)ncc1Cl	Shn3 inh set2 94 (no result: EWS-Fli inh)
Cc1cc(C)nc(SCc2ccc(C(=O)N/N=C/c3cccc(O)c3O)cc2)n1	PAX8 inh HTS 68, EBV LMP1 NFkB 52 (no result: EWS-Fli inh)
CC=Cc1ccc2n(c1=O)C[C@H]1[C@H](CO)[C@@H](C(=O)NC3CCC3)N(CC)[C@@H]21 (mixture of isomers)	PAX8 inh HTS 87 (no result: TRPM1 prom inh, EBV LMP1 NFkB, Shn3 inh set2)
C[C@@H]1CCCCO[C@H](CN(C)C(=O)Nc2cccc3ccccc23)[C@@H](C)CN([C@H](C)CO)C(=O)c2cc(NS(=O)(=O)c3ccc(F)cc3)ccc2O1	none (no result: TRPM1 prom inh, EBV LMP1 NFkB, Shn3 inh set2)
CCOc1ccc2nc(SC3CC(=O)N(c4ccc(C)cc4)C3=O)sc2c1 (stereo unspecified)	Shn3 inh set2 95.6 (no result: PAX8 inh HTS)
COc1ccc(NC(=O)N(C)C[C@H]2Oc3ccc(NC(=O)Cc4cn(C)c5ccccc45)cc3CC(=O)N([C@H](C)CO)C[C@@H]2C)cc1	none (no result: TRPM1 prom inh, EBV LMP1 NFkB, Shn3 inh set2)
COc1ccc(NC(=O)Nc2cc(C)ccn2)cc1	none
CCOC(=O)C1=C(c2ccccc2)NC(=O)NC1c1ccc(O)c(OCC)c1 (stereo unspecified)	none
C[C@@H]1CCCCO[C@@H](CN(C)C(=O)Nc2cccc3ccccc23)[C@H](C)CN([C@H](C)CO)C(=O)c2cc(NS(=O)(=O)c3ccc(F)cc3)ccc2O1	PAX8 inh HTS 93 (no result: TRPM1 prom inh, EBV LMP1 NFkB, Shn3 inh set2)
COc1ccc2cc(-c3cc(C(=O)OCC(=O)NC4CCS(=O)(=O)C4)c4ccccc4n3)ccc2c1 (stereo unspecified)	EBV LMP1 NFkB 50 (no result: EWS-Fli inh)
CC(=O)N1[C@@H]2c3ccc(C4=CCCCC4)c(=O)n3C[C@@H]2[C@@H](CO)[C@@H]1C(=O)Nc1ccccc1	none (no result: TRPM1 prom inh, PAX8 inh HTS, EBV LMP1 NFkB, Shn3 inh set2)
CN(/N=C\c1ccc(O)c(O)c1)c1nc(-c2ccccc2)cc(-c2ccccc2)n1	Shn3 inh set2 92 (no result: EWS-Fli inh)
COc1ccc(-c2cc3c(nn2)-c2ccccc2C3=O)cc1	TRPM1 prom inh 72.4, EBV LMP1 NFkB 51.6, LGR2 inh 94.1
CN(C)CCCNC(=O)C[C@H]1C[C@H](C(=O)N2CCCCC2)[C@@]2(C)c3[nH]c4cc(-c5ccco5)ccc4c3CCN2C1=O	none
C[C@@H]1CN([C@H](C)CO)C(=O)Cc2cc(NC(=O)C3CCCCC3)ccc2O[C@H]1CN(C)CC1CC1	none (no result: TRPM1 prom inh, EBV LMP1 NFkB, Shn3 inh set2)
COc1cc(NC(=S)NCc2ccc(S(N)(=O)=O)cc2)c(OC)cc1Cl	EWS-Fli inh 65
O=C(/C=C/c1ccc(Cl)cc1Cl)N1CCN(c2ccccc2[N+](=O)[O-])CC1	PAX8 inh HTS 118.6
Cc1noc(C)c1S(=O)(=O)Nc1ccc2c(c1)C(=O)N([C@H](C)CO)C[C@H](C)[C@H](CN(C)Cc1ccncc1)O2	none (no result: TRPM1 prom inh, PAX8 inh HTS, EBV LMP1 NFkB, Shn3 inh set2)
CC(=NNC(=S)N1CCCCC1)c1cccc(C)n1	EBV LMP1 NFkB 69
NC(=O)c1ccc(Sc2nnc(-c3cccs3)n2CC2CCCO2)c([N+](=O)[O-])c1 (stereo unspecified)	EWS-Fli inh 75
O=C(Nc1cccc(S(=O)(=O)NCc2ccco2)c1)c1cc(-c2ccccc2)nc2ccccc12	PAX8 inh HTS 76
COc1ccc(S(=O)(=O)Nc2cccc3c2O[C@@H](CN(C)CC2CC2)[C@H](C)CN([C@H](C)CO)C3=O)cc1	none (no result: TRPM1 prom inh, PAX8 inh HTS, EBV LMP1 NFkB, Shn3 inh set2)
CO[C@H]1CN(C)C(=O)c2ccc(NS(=O)(=O)c3ccccc3)cc2OC[C@@H](C)N(Cc2ccccn2)C[C@@H]1C	none (no result: TRPM1 prom inh, EBV LMP1 NFkB, Shn3 inh set2)
OC(CNCC1CCCO1)Cn1c2ccc(Cl)cc2c2cc(Cl)ccc21 (stereo unspecified)	none (no result: PAX8 inh HTS, LGR2 inh, EWS-Fli inh)
Cc1nn(C2CCS(=O)(=O)C2)c2nc(C3CC3)cc(C(=O)Nc3cccc(C#N)c3)c12 (stereo unspecified)	PAX8 inh HTS 74.7
NC(=O)[C@@H]1[C@H]2C(=O)O[C@H](c3ccccc3)[C@H](c3ccccc3)N2[C@H](c2ccccc2OCCO)[C@@]12C(=O)Nc1ccccc12	PAX8 inh HTS 84 (no result: TRPM1 prom inh, EBV LMP1 NFkB, Shn3 inh set2, LGR2 inh)
CCOC(=O)c1ccc(N2N=C(C)/C(=C/C=C/c3ccco3)C2=O)cc1	none (no result: LGR2 inh, EWS-Fli inh)
Cc1ccnc(N/C=C/C(=O)c2ccc(Br)cc2)c1	none
COc1cc(C2C3=C(COC3=O)Oc3cc4c(cc32)OCO4)cc(OC)c1O (stereo unspecified)	PAX8 inh HTS 90, EWS-Fli inh 57
